In paper PMC5700166:

target: T1, GST-Aq-NF-kB (Amphimedon queenslandica, UniProt A9Y5G7 2-389); assay: protein-binding microarray (PBM); PBM: ~300 nM protein, 6 mM HEPES pH 7.8, 80 mM KCl, 0.5 mM EDTA, 0.5 mM EGTA, 6% glycerol, 35 ng/ul poly-dIdC, 1% milk, 1 h, room temperature; Ap Aiptasia and Nv Nematostella (sea anemones) / Co Capsaspora / Aq Amphimedon (sponge) / Dm Drosophila / Hu human; RHD is the Rel homology domain; high values mean tight binding; settings: dsDNA, one strand shown
T1 sequence: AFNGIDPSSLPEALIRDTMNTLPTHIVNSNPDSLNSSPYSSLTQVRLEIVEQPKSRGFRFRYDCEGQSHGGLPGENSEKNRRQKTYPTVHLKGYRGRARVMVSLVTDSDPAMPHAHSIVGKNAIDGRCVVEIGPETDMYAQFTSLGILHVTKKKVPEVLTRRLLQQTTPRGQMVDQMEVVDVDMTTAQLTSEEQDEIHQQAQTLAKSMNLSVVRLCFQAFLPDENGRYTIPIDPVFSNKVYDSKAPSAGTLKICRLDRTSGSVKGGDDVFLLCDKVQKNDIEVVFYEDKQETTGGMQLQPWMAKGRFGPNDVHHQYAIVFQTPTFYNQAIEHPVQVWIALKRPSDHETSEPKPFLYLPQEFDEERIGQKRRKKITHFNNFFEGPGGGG

Sequence | binding signal [z-score]
CCGATTAACATCAGGAAATGTCCTGATGTTAATCGGGTCTTGATTCGCTTGACGCTGCTG | 1.67
CCGATTAACATCAGGAATTGCCATGATGTTAATCGGGTCTTGATTCGCTTGACGCTGCTG | 1.02
CCGATTAACATCAGGCAATGCCCTGATGTTAATCGGGTCTTGATTCGCTTGACGCTGCTG | 1.31
CCGATTAACATCACGGAGATTCCTGATGTTAATCGGGTCTTGATTCGCTTGACGCTGCTG | 2.72
CCGATTAACATCAAGGAATGTCCTGATGTTAATCGGGTCTTGATTCGCTTGACGCTGCTG | 1.74
CCGATTAACATCAGGAATCGCCCTGATGTTAATCGGGTCTTGATTCGCTTGACGCTGCTG | 2.28
CCGATTAACATCACGGCATTTCCTGATGTTAATCGGGTCTTGATTCGCTTGACGCTGCTG | 1.96
CCGATTAACATCAAAATTTTCCATGATGTTAATCGGGTCTTGATTCGCTTGACGCTGCTG | 1.14
CCGATTAACATCACGGAAAAGCCTGATGTTAATCGGGTCTTGATTCGCTTGACGCTGCTG | 1.34
CCGATTAACATCACGGACATTCCTGATGTTAATCGGGTCTTGATTCGCTTGACGCTGCTG | 1.97
CCGATTAACATCAGGAATTCTCCTGATGTTAATCGGGTCTTGATTCGCTTGACGCTGCTG | 1.31
CCGATTAACATCAGGATATGCCCTGATGTTAATCGGGTCTTGATTCGCTTGACGCTGCTG | 1.7
CCGATTAACATCAGAAACTTTCCTGATGTTAATCGGGTCTTGATTCGCTTGACGCTGCTG | 2.07
CCGATTAACATCACGGATTTTCCTGATGTTAATCGGGTCTTGATTCGCTTGACGCTGCTG | 3.35
CCGATTAACATCAGGCATTTCCATGATGTTAATCGGGTCTTGATTCGCTTGACGCTGCTG | 1.13
CCGATTAACATCACGGACTGTCCTGATGTTAATCGGGTCTTGATTCGCTTGACGCTGCTG | 2.22
CCGATTAACATCACGGAATGTCCTGATGTTAATCGGGTCTTGATTCGCTTGACGCTGCTG | 1.82
CCGATTAACATCAGGAAGTGCCCTGATGTTAATCGGGTCTTGATTCGCTTGACGCTGCTG | 2.55
CCGATTAACATCAAGGACATTCCTGATGTTAATCGGGTCTTGATTCGCTTGACGCTGCTG | 1.43
CCGATTAACATCACGGAGTTTCCTGATGTTAATCGGGTCTTGATTCGCTTGACGCTGCTG | 3.34

Sequence | binding signal [z-score]
CCGATTAACATCAAAATTTCCGTTGATGTTAATCGGGTCTTGATTCGCTTGACGCTGCTG | 1.64
CCGATTAACATCAAGAAATTCCTTGATGTTAATCGGGTCTTGATTCGCTTGACGCTGCTG | 1.02
CCGATTAACATCAGGGCAGTCCATGATGTTAATCGGGTCTTGATTCGCTTGACGCTGCTG | 1.1
CCGATTAACATCAGGAAATATCCTGATGTTAATCGGGTCTTGATTCGCTTGACGCTGCTG | 1.24
CCGATTAACATCAGGAATGTCCATGATGTTAATCGGGTCTTGATTCGCTTGACGCTGCTG | 1.06
CCGATTAACATCAAGGAAGTTCCTGATGTTAATCGGGTCTTGATTCGCTTGACGCTGCTG | 2.07
CCGATTAACATCAGGAAATCTCCTGATGTTAATCGGGTCTTGATTCGCTTGACGCTGCTG | 1.25
CCGATTAACATCACGGAATCTCCTGATGTTAATCGGGTCTTGATTCGCTTGACGCTGCTG | 2.17
CCGATTAACATCAAGGAGTTTCCTGATGTTAATCGGGTCTTGATTCGCTTGACGCTGCTG | 2.55
CCGATTAACATCAAGGAACTTCCTGATGTTAATCGGGTCTTGATTCGCTTGACGCTGCTG | 1.83
CCGATTAACATCAAAAATCCGGTTGATGTTAATCGGGTCTTGATTCGCTTGACGCTGCTG | 1.32
CCGATTAACATCACGAAATTTCCTGATGTTAATCGGGTCTTGATTCGCTTGACGCTGCTG | 1.65
CCGATTAACATCAAAATTTCCGCTGATGTTAATCGGGTCTTGATTCGCTTGACGCTGCTG | 1.48
CCGATTAACATCAAGGAATCTCCTGATGTTAATCGGGTCTTGATTCGCTTGACGCTGCTG | 1.78
CCGATTAACATCAGGAAATTTCATGATGTTAATCGGGTCTTGATTCGCTTGACGCTGCTG | 1.4
CCGATTAACATCAGGAACTGCCCTGATGTTAATCGGGTCTTGATTCGCTTGACGCTGCTG | 2.36
CCGATTAACATCAGCAAAATTCCTGATGTTAATCGGGTCTTGATTCGCTTGACGCTGCTG | 1.04
CCGATTAACATCAGGAACTTCCATGATGTTAATCGGGTCTTGATTCGCTTGACGCTGCTG | 1.63
CCGATTAACATCAGAATTGCCCATGATGTTAATCGGGTCTTGATTCGCTTGACGCTGCTG | 1.1
